Composite z-score, z-score and composite Z-score data for 7 compounds are collected here from PubChem BioAssay.

For experiment [1], the system named is Human papillomavirus type 1a protein E7 (residues 44-93). Nature of the experiment: small molecules binding HPV E7 44-93 – biochemical, small-molecule microarray, residues 44-93, 635 nm fluorescence, primary screen (AID 1108).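 Further: E7 fragment applied at 1 µg/mL in TBST for 1 h at 4 C; score combines spot fluorescence with its signal to noise ratio.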 The note with it: fluorescence 635 nm, higher = more signal.
Experiment [2] is described as follows: hepatitis C replication reporter changes, two-sided – Huh7 cells, luciferase reporter, HCV replication inhibitor project, primary screen (AID 1109).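 Further: huh7 hepatoma cells harbouring a luciferase neomycin HCV replicon reporter; luciferase luminescence as measure of HCV replicon replication; test concentration not given here.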 Particulars: Huh7 HCV replicon luciferase reporter, 48 h; higher = more signal.
Experiment [3] has as its target Left-right determination factor 2 (Homo sapiens) (UniProt O00292). In words: small molecules binding LEFTY2 protein – biochemical, small-molecule microarray, 635 nm fluorescence scan, primary screen (AID 1110). Particulars: higher = more signal.
The target of experiment [4] is Calmodulin-1 (Homo sapiens) (UniProt P0DP23). In words: small molecules binding calmodulin-1 with EGTA – biochemical, small-molecule microarray, Cy5-labelled CALM1, profiling panel (AID 1111).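 Further: labelled calmodulin applied in Tris saline Tween buffer holding calcium plus EGTA and DTT.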 The note with it: Cy5-CALM1 binding fluorescence, higher = more signal.
The target is the same in experiment [5]. Nature of the experiment: small molecules binding Ca-loaded calmodulin-1 – biochemical, small-molecule microarray, Cy5-labelled CALM1, plus calcium, artefact control for SMM control-protein annotation, profiling panel (AID 1112).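 Further: score merges spot fluorescence with signal to noise from triplicate slides.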 The note with it: Cy5-CALM1 binding fluorescence, higher = more signal.
Experiment [6] in a line: probe aWnt5a binding to arrayed compounds – biochemical, biotinylated probe, 635/667 nm fluorescence, primary screen (AID 1113).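 Further: score merges 667 nm fluorescence intensity with signal-to-noise per printed feature.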 Particulars: small-molecule microarray, higher = more signal.
Experiment [7] can be described thus: probe aShh binding to arrayed compounds – biochemical, biotinylated probe, 635/667 nm fluorescence, primary screen (AID 1114).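 Further: probe is biotin-labelled aShh protein from a stem cell growth factor screen; measures binding of labelled protein to compounds printed on the slide; score merges feature fluorescence at 667 nm with signal-to-noise.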 Particulars: small-molecule microarray, higher = more signal.
The nature of experiment [8]: probe aNog binding to arrayed compounds – biochemical, biotinylated probe, 635/667 nm fluorescence, primary screen (AID 1115).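 Further: probe is biotinylated aNog protein used at 0.15 µg/mL for 1 h at 4 C; z-score combines 667 nm fluorescence of each spot with its signal to noise.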 The note with it: small-molecule microarray, higher = more signal.
Experiment [9] addresses Torsin-1A-interacting protein 1 (Homo sapiens) (UniProt Q5JTV8). In words: compound microarray binding of lysate hLAP1 – cell lysate, small-molecule microarray, COS7 lysate, 635/667 nm fluorescence, primary screen (AID 1116). The note with it: 635 nm fluorescence, higher = more signal.
The target in experiment [10] is Alpha-bungarotoxin (Bungarus multicinctus) (UniProt P60615). In words: compounds binding labelled alpha-BTX control protein – biochemical, small-molecule microarray, Alexa647 label, 635/667 nm fluorescence, artefact control for SMM control protein annotation, profiling panel (AID 1117). Particulars: alpha-BTX-A647 binding fluorescence, higher = more signal.
Alpha-bungarotoxin (Bungarus multicinctus), sequence (P60615 whole entry, looked up): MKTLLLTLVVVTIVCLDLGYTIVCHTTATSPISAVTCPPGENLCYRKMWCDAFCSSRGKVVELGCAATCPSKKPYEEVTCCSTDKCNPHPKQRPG
Experiment [11] has as its target Albumin (Bos taurus) (UniProt P02769). In words: compounds binding labelled BSA control protein – biochemical, small-molecule microarray, Alexa647 label, 635/667 nm fluorescence, artefact control for SMM control protein annotation, profiling panel (AID 1118).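 Further: score merges 667 nm emission intensity and signal-to-noise per printed compound spot.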 Particulars: BSA-A647 binding, fluorescence 635 nm, higher = more signal.
Experiment [12] is described as follows: probe aXIP binding to arrayed compounds – biochemical, NeuroSMM set, 635/667 nm fluorescence, primary screen (AID 1119).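 Further: probe is the protein aXip251-270 applied at 1 µg/mL to compound-printed slides; binding of probe to printed compounds measured as 667 nm fluorescence plus signal to noise.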 Particulars: small-molecule microarray, higher = more signal, called active from +8 up or from −8 down.
Experiment [13] is described as follows: probe aNOTCH3 binding on compound microarray – biochemical, small-molecule microarray, 635/667 nm fluorescence, primary screen (AID 1120).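 Further: probe is a biotin-tagged antibody raised against NOTCH3 rather than NOTCH3 protein; score merges spot fluorescence near 667 nm with spot signal to noise.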 Particulars: higher = more signal.
Experiment [14] is described as follows: probe aNOTCH2 binding on compound microarray – biochemical, small-molecule microarray, 635/667 nm fluorescence, primary screen (AID 1121).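 Further: score merges feature fluorescence read at 667 nm with its signal to noise.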 The note with it: higher = more signal.
Experiment [15] concerns the target Carbonic anhydrase 2 (Homo sapiens) (UniProt P00918). Nature of the experiment: compounds binding carbonic anhydrase 2 – biochemical, small-molecule microarray, Alexa647-labelled CAII, profiling panel (AID 1122). Particulars: CAII-A647 binding fluorescence, higher = more signal.
Experiment [16] is described as follows: COS7 lysate on small-molecule microarray, probe aHis, 635 nm (AID 1123).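 Further: z-score combines 667nm fluorescence intensity with signal-to-noise per printed compound spot.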 Particulars: COS7 cell lysate, fluorescence, higher = more signal.
Experiment [17] can be described thus: probe aLAP1 signal on lysate-treated microarray – cell lysate, small-molecule microarray, COS7 lysate, primary screen (AID 1124).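 Further: lysate comes from COS7 cells expressing LAP1 and is applied at 0.3 µg/mL; score merges spot fluorescence near 667 nm with signal-to-noise over triplicate slides.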 The note with it: probe aLAP1, fluorescence, higher = more signal.
For experiment [18], the system named is Sam68 (KHDRBS1). Nature of the experiment: compounds binding KHDRBS1 protein – biochemical, small-molecule microarray, 635 nm fluorescence, primary screen (AID 1125).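 Further: score merges 667 nm channel intensity with signal to noise over triplicate slides.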 Particulars: higher = more signal.
The test system of experiment [19] is Chordin-like protein 2 (CHRDL2). Nature of the experiment: compounds binding chordin-like 2 – biochemical, small-molecule microarray, 635 nm fluorescence, primary screen (AID 1126).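 Further: printed compound slides probed with Chrdl2 protein at 4 µg/mL for 1 h at 4 C; score merges 667 nm emission intensity with signal to noise over three replicate slides.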 The note with it: fluorescence 635 nm, higher = more signal.
For experiment [20], the target named is Concanavalin-A (Canavalia ensiformis) (UniProt P02866). Nature of the experiment: compounds binding concanavalin A lectin – biochemical, small-molecule microarray, Alexa647 label, 635 nm, artefact control for SMM control protein annotation, primary screen (AID 1127).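 Further: z combines 667 nm emission intensity with signal-to-noise across three replicate slides.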 The note with it: ConA-A647 binding fluorescence, higher = more signal.
Concanavalin-A (Canavalia ensiformis), sequence (P02866 whole entry, looked up): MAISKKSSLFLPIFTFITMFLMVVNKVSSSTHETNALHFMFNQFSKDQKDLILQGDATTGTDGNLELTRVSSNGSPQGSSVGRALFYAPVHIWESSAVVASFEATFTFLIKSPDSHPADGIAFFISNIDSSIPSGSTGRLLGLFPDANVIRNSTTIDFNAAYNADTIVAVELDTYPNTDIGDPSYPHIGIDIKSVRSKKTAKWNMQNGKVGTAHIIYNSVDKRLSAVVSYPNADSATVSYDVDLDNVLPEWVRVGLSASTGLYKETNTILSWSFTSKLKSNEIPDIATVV

Active and inactive are the calls of the source.

Left-right determination factor 2 (Homo sapiens), sequence (O00292 whole entry, looked up): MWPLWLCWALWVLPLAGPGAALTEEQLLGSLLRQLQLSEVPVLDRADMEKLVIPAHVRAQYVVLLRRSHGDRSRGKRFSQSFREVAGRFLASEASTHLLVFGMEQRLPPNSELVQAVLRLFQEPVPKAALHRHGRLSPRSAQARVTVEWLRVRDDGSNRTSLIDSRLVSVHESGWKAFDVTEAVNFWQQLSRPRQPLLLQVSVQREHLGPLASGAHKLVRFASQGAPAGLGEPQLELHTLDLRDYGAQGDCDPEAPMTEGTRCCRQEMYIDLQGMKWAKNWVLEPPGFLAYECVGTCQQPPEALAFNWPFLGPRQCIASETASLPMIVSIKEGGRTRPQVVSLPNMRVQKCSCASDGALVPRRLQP
Torsin-1A-interacting protein 1 (Homo sapiens), sequence (Q5JTV8 whole entry, looked up): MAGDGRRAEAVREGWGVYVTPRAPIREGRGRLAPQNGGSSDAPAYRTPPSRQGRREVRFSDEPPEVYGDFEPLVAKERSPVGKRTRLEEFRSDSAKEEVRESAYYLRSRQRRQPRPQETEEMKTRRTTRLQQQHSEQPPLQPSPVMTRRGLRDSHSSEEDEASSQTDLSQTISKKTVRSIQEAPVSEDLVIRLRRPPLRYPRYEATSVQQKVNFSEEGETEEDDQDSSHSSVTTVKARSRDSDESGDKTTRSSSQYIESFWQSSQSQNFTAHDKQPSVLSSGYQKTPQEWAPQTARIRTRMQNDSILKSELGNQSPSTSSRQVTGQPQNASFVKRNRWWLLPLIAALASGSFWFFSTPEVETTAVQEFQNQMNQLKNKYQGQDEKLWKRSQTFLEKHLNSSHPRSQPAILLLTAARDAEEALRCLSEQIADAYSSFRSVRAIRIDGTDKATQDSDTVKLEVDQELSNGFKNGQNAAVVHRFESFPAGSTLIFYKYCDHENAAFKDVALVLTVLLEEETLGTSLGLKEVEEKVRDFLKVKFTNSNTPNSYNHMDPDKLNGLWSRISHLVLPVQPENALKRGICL
Albumin (Bos taurus), sequence (P02769 whole entry, looked up): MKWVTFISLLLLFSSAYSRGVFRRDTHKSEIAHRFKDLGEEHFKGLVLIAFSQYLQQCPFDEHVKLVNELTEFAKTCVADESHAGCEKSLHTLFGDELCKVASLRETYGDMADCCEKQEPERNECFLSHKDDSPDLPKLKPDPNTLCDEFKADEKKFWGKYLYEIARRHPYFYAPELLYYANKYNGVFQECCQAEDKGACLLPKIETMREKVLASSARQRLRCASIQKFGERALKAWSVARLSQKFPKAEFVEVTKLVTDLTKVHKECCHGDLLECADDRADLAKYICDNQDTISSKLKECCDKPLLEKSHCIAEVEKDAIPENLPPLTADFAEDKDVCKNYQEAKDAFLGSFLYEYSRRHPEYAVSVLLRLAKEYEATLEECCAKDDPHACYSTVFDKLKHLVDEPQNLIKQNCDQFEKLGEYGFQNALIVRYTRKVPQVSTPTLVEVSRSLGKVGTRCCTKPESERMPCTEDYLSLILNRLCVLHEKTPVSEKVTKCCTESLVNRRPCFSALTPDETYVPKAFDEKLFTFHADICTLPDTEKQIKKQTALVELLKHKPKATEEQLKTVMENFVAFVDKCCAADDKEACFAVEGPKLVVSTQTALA

Regarding `C=C(CCCC)/C(=C/C[C@H](OC(C)=O)c1ccccc1OCCO)c1cnc2ccccc2c1`, the composite z-score in experiment [1] was 0.984; in experiment [3], 0.0641; in experiment [4], -0.0602; in experiment [5], -0.796; in experiment [6], -0.0718; in [7] it was -0.0709. Besides, the composite z-score in experiment [8] is -0.327; in experiment [9], 0.469; in experiment [10], 0.887; in experiment [11] it was 0.553; in experiment [13], -0.12; in [14], -0.173. For the same compound, the composite z-score in experiment [15] amounted to 0.5; in experiment [16], 0.376; in experiment [17], 0.0282; in experiment [18], 0.8; in experiment [19], 0.77; in [20], 0.706. In experiment [2], this compound yielded a z-score of -2.75. For the same compound, in experiment [12], the composite Z-score is 0.282 (inactive).
Regarding `C=CC[C@]1(C(N)=O)N=C(c2ccc(OCCCO)cc2)O[C@H]1c1ccccc1`, the composite z-score in [1] was -0.434; in [3], -0.524; in experiment [4], 0.27; in [5], -0.665; in experiment [6], -0.0685; in [7], 0.401. In addition, the composite z-score was 0.041 in experiment [8]; 1.59 in experiment [9]; 0.947 in [10]; 0.34 in experiment [11]; -0.0284 in experiment [13]; 0.102 in experiment [14]. In addition, the composite z-score is 0.779 in [15]; 0.916 in [16]; -0.137 in experiment [17]; -0.188 in experiment [18]; 0.204 in experiment [19]; 0.721 in experiment [20]. In experiment [2], this compound came in with a z-score of -0.31. Moreover, in experiment [12], the composite Z-score was 0.15 (inactive).
Turning to `O=C1C2C=CC(C(O)COCc3ccccc3)N(Nc3ccc([N+](=O)[O-])cc3)C2C(=O)N1c1ccccc1` (stereo not given), the composite z-score in experiment [1] was 1.44; in [3] it was 0.308; in experiment [4] it was 0.823; in experiment [5] it was -0.432; in experiment [6], 0.0317; in experiment [7], 0.213. Moreover, the composite z-score in [8] worked out at 0.525; in experiment [9], 0.548; in experiment [10] it was 1.31; in experiment [11], 0.734; in experiment [13] it was 0.271; in [14] it was 0.0449. Besides, the composite z-score in [15] came out at 0.766; in [16] it was 2.9; in experiment [17], 0.143; in [18], 1.31; in experiment [19] it was 0.412; in experiment [20], 0.519. The z-score in experiment [2] is -1.36. The composite Z-score in experiment [12] was 0.845 (inactive).
On to `COC(=O)[C@@]1(Cc2ccc(OC)cc2)[C@H]2c3cc(C(=O)N4CCCC4)n(CCCNc4ncc(C(F)(F)F)cc4Cl)c3C[C@H]2CN1C(=O)c1ccccc1`, for which the composite z-score was determined as 0.958 in experiment [1]; 0.0792 in experiment [3]; 1.33 in [4]; 0.74 in experiment [5]; 0.901 in experiment [6]; 0.76 in experiment [7]. In addition, the composite z-score in experiment [8] is -0.447; in [9], -0.0323; in experiment [10], 0.884; in experiment [11], 0.978; in [13], 1.09; in experiment [14], 0.787. The composite z-score in [15] is 0.516; in experiment [16], 0.97; in experiment [17], 0.213; in [18] it was 0.313; in [19], 0.269; in experiment [20], 0.878. The compound also yielded a z-score in [2] of -2.32. For the same compound, in experiment [12], the composite Z-score is -0.682 (inactive).
As to `O=C1OCCC=C[C@H]2OC34C=CCN(c5ccc(Cl)cc5)C(=O)[C@H]3N(CCCO)C(=O)[C@@H]4C12` (stereo not given in full), the composite z-score in [1] is -0.726; in [3] it was -0.131; in experiment [4], 0.0745; in experiment [5] it was 0.168; in [6], -0.182; in [7], -0.186. Besides, the composite z-score in experiment [8] was 0; in experiment [9] it was -0.421; in experiment [10], 0.275; in experiment [11], -0.989; in [13] it was -0.237; in experiment [14], -0.186. In addition, the composite z-score in experiment [15] is 0.268; in experiment [16] it was -0.714; in [17] it was 0.27; in [18] it was -1.21; in experiment [19] it was -0.406; in experiment [20], -0.295. The compound further came in with a z-score in experiment [2] of -1.04. Also, the composite Z-score in [12] is -0.118 (inactive).
`C=C(C)[C@@H]1CC=C(C(O)C2C=CC3C(=O)NC(=O)C3N2Nc2ccc(Cl)cc2Cl)CC1` (stereo not given in full): the composite z-score in experiment [1] is 0.762; in experiment [3], 0.216; in [4], 2.19; in [5], 1.21; in [6], 0.0328; in [7] it was -0.0271. For the same compound, the composite z-score in [8] is 1.61; in [9], 0.584; in experiment [10], 2.26; in experiment [11] it was 1; in [13] it was 0.0221; in [14], 0.0032. Also, the composite z-score came to 0.708 in [15]; 2 in [16]; 0.708 in experiment [17]; 1.31 in experiment [18]; 0.41 in [19]; 1.11 in experiment [20]. The compound further returned a z-score in experiment [2] of -0.537. In addition, in experiment [12], the composite Z-score is 0.114 (inactive).
With `C=CCNC(=O)[C@H]1[C@@H]2C(=O)O[C@@H](c3ccccc3)[C@@H](c3ccccc3)N2[C@@H](c2ccc(OCCO)cc2)[C@]12C(=O)Nc1ccc(C#CCC(C(=O)OC)C(=O)OC)cc12`, the composite z-score is 0.694 in experiment [1]; 1.37 in [3]; 0.832 in [4]; 0.478 in [5]; 0.0805 in experiment [6]; -0.254 in experiment [7]. The composite z-score in experiment [8] is -0.126; in experiment [9], 0.357; in [10], 1.34; in [11] it was 0.629; in experiment [13] it was 0.116; in experiment [14] it was 0.0022. Besides, the composite z-score in experiment [15] turned out to be 0.328; in experiment [16] it was 1.92; in experiment [17] it was 0.979; in experiment [18], 1.3; in experiment [19] it was 1.24; in [20], 1.12. In [2], the z-score is -2.22. In addition, the composite Z-score in experiment [12] was 0.612 (inactive).
